Experimental data taken from PubChem BioAssay AID1345085 (National Center for Advancing Translational Sciences (NCATS), 2018).
Inconclusive results are not listed. Values without a mark were called inactive. Activity calls are given as the source filed them. The call rests on the fitted dose curve; in most records, active means well fitted cell-killing curve with a large enough effect; inconclusive means small, poorly fitted or top-dose-only effect, or effect the other way; inactive means no such curve, though single readings can be large or run the other way.

System: SW626
Assay: Confirmatory qHTS for gynecologic anti-cancer compounds from libraries of approved drugs and bioactive compounds; further: nearly all actives have a fitted effect of over 55% in size
Settings: gynecologic cancer cell panel viability, ATPlite luminescence, 48 h; series mostly up to 57.6 µM; activity change, negative = viability loss: at the top concentration
Source text: National Center for Advancing Translational Sciences [NCATS] Assay Overview: Chemotherapeutic drug responses vary from cancer to cancer and from patient to patient. These variations could be caused by a number of factors including patient genomic background, tumor mutations, tumor heterogeneity, and aspects of drug treatment. Chemotherapeutic drug resistance is also a common issue and can lead to ineffective treatment and patient death. Here we have profiled the cell killing effects of thousands of compounds to characterize the responses in three gynecological cancers, identify cancer-selective compounds, and understand the diversity of responses to these compounds from pan-cancer suppressors to single cell line selective compounds. In this assay, we screened a 7,914 compound drug library that included approved drug and bioactive compounds in six ovarian, three cervical, and two placental cancer cell lines using the ATPlite assay for cell viability. ATPlite is a luminescence based assay reliant on the conversion of a luciferase substrate to light in the presence of ATP. As a cytotoxic compound will suppress growth and decrease the number of cells, the concentration of ATP will decrease, and less light signal will be detected in the well. Hits were selected from the primary screen for follow-up confirmation. For the confirmation screens, the ovarian cancer cell lines included CAOV-3, SK-OV-3, SW 626, ES-2, PA-1, and TOV-21G. The cervical cancer cell lines included HeLa, Ca Ski, and C-33 A. The placental cancer cell lines included JEG-3 and JAR. HEK 293T cells were used as the control cell line to determine the selectivity index. The ATPlite assay was used to determine the IC50 values.
Assay Protocol Summary: 1,000 cells in 4 uL of media were dispensed into white, solid bottom 1536-well plates using a Multidrop Combi (Thermo Scientific). The Assay plates were incubated for 16 hours at 37 C with 5% CO2 in assay plates, followed by the addition of 23 nL of DMSO or drug dissolved in DMSO. . Each compound was assayed in 11 concentrations (1:3 dilution) from 57.5 uM to 0.977 nM, using the automated Wako 1536 Pin Tool workstation and incubated at 37 C with 5% CO2 48 hours. 4 uL of ATPlite, the ATP monitoring reagent, was then added to the each well of the assay plates using the Multidrop Combi reagent dispenser followed by incubation for 15 minutes at room temperature. The resulting luminescence was measured using the ViewLux plate reader.
On the % scale 0 is the no-effect control and ±100 the full control effect; potency means the concentration at half of the fitted maximal effect.

| Structure (SMILES) | Potency | activity change, negative = viability loss |
| --- | --- | --- |
| CCc1nc(C(N)=O)c(Nc2ccc(N3CCC(N4CCN(C)CC4)CC3)c(OC)c2)nc1NC1CCOCC1 | 3.78 µM (active) |  |
| C1CCC(C(CC2CCCCN2)C2CCCCC2)CC1 (stereo not given) | 27.3 µM (active) |  |
| Oc1cn2c(n1)Nc1ccc(Cl)c(Cl)c1C2 |  | 2.36% [at 19.5 µM] |
| Cc1cc(CN2CCN(c3c(Br)cnc4nc(-c5ccc(N6CCN(C)CC6)cc5)[nH]c34)CC2)no1 | 24.3 µM (active) |  |
| C=CC(=O)Nc1cccc(Oc2nc(Nc3ccc(N4CCN(C)CC4)cc3)ncc2Cl)c1 | 24.3 µM (active) |  |
| COc1cc(N2CCC(N(C)C)CC2)ccc1Nc1ncc(Cl)c(Nc2ccccc2P(C)(C)=O)n1 | 3.85 µM (active) |  |
| OCCNC1CCCc2c1[nH]c1ccc(-c3ccccc3)cc21 (stereo not given) | 19.3 µM (active) |  |
| O=C(c1ccc(/C=C/c2n[nH]c3ccccc23)cc1)N1CCNCC1 | 15.3 µM (active) |  |
| CC[C@]1(O)C[C@H]2CN(CCc3c([nH]c4ccccc34)[C@@](C(=O)OC)(c3cc4c(cc3OC)N(C=O)[C@H]3[C@@](O)(C(=O)OC)[C@H](OC(C)=O)[C@]5(CC)C=CCN6CC[C@]43[C@@H]65)C2)C1 |  | -23.3% |
| COCCOc1nc(-c2ccc(Cl)c(Cl)c2)n(-c2ccc(NC(=O)CCl)cc2)n1 | 6.11 µM (active) |  |
| CCCCN(CCCC)C(=O)CN1C[C@H](c2ccc3c(c2)OCO3)[C@@H](C(=O)O)[C@@H]1c1ccc(OC)cc1 |  | -13% |
| O=C(Nc1cccnc1)N1CCC(Cc2cccc(Oc3ccc(C(F)(F)F)cn3)c2)CC1 |  | -11.9% |
| O=c1cc(CN2CCOCC2)occ1OCCCCCSc1ccnc2cc(C(F)(F)F)ccc12 |  | 0.329% |
| CC(C)Oc1ccc2c(=O)c(-c3ccccc3)coc2c1 | 21.7 µM (active) |  |
| CC(Oc1ccc2[nH]nc(/C=C/c3cnn(CCO)c3)c2c1)c1c(Cl)cncc1Cl (stereo not given) |  | 10.8% |
| CC(=O)OC12COC1CC(O)C1(C)C(=O)C(O)C3=C(C)C(OC(=O)C(O)C(NC(=O)OC(C)(C)C)c4ccccc4)CC(O)(C(OC(=O)c4ccccc4)C21)C3(C)C (stereo not given) |  | 8.89% |
| O=C(O)c1ccc(Nc2ncc3c(n2)-c2ccc(Cl)cc2C(c2c(F)cccc2F)=NC3)cc1 |  | -24.9% |
| Nc1ccc(-c2ccc3ncc4ccc(=O)n(-c5cccc(C(F)(F)F)c5)c4c3c2)cn1 | 6.11 µM (active) |  |
| CCCCc1nc2cc(/C=C/C(=O)NO)ccc2n1CCN(CC)CC | 0.769 µM (active) |  |
| O=C(c1ccc(F)c(F)c1Nc1ccc(I)cc1F)N1CC(O)([C@@H]2CCCCN2)C1 | 9.68 µM (active) |  |

| Structure (SMILES) | Potency | activity change, negative = viability loss |
| --- | --- | --- |
| c1cc(N[C@@H]2CCNC2)nc(-c2cnc3ccc(-c4cn[nH]c4)cn23)c1 |  | 20.5% |
| N#CC1(c2cccc(C(=O)Nc3cc(Oc4ccc5nc(NC(=O)C6CC6)sc5n4)ccc3F)c2Cl)CC1 | 4.85 µM (active) |  |
| CN(c1nccc(=O)[nH]1)C1CCN(c2nc3ccccc3n2Cc2ccc(F)cc2)CC1 |  | 15.2% |
| CC(C)C[C@H](NC(=O)[C@H](CCc1ccccc1)NC(=O)CN1CCOCC1)C(=O)N[C@@H](Cc1ccccc1)C(=O)N[C@@H](CC(C)C)C(=O)[C@@]1(C)CO1 | 1.09 µM (active) |  |
| CN[C@@H](C)C(=O)N[C@H]1CN(C(=O)CC(C)C)CC[C@H]2CC[C@@H](C(=O)NC(c3ccccc3)c3ccccc3)N2C1=O |  | -11.7% |
| Nc1ncnc2c1ncn2[C@@H]1O[C@H](CO)C[C@H]1O |  | -5.75% |
| CN(C)C(CCOc1cccc2ccccc12)c1ccccc1 (stereo not given) |  | -9.38% |
| CC(C)C[C@H](NC(=O)[C@@H](NC(=O)c1cccc(-c2ccccc2)n1)[C@@H](C)O)B(O)O | 0.0385 µM (active) |  |
| COc1cc2ncnc(Nc3ccc(F)c(Cl)c3)c2cc1OCCCN1CCOCC1 |  | -20.8% |
| Cc1nc2ccc(CN(C)c3ccc(C(=O)NC(CCC(=O)O)C(=O)O)s3)cc2c(=O)[nH]1 (stereo not given) |  | -17.4% |
| CN(C)CCC(CSc1ccccc1)Nc1ccc(S(=O)(=O)NC(=O)c2ccc(N3CCN(Cc4ccccc4-c4ccc(Cl)cc4)CC3)cc2)cc1[N+](=O)[O-] (stereo not given) | 7.69 µM (active) |  |
| Cc1ccc(C(=O)Nc2ccc(Oc3cc4cnn(C)c4cc3-c3cn[nH]c3)c(F)c2)c(=O)n1-c1ccc(F)cc1 | 4.32 µM (active) |  |
| CC(C)(C(=O)NCC(F)(F)C(F)(F)F)C(=O)NC1C(=O)Nc2ccccc2-c2ccccc21 (stereo not given) |  | -11% |
| NC(=O)c1cccc2cn(-c3ccc([C@@H]4CCCNC4)cc3)nc12 |  | -13.2% |
| Fc1cc(-c2cccc3ncc(-c4cnn(C5CCNCC5)c4)nc23)cc(F)c1CN1CCOCC1 | 27.3 µM (active) |  |
| COc1cc(C(=O)N2CCC(N3CCN(C)CC3)CC2)ccc1Nc1ncc2c(n1)N(C)c1ccccc1C(=O)N2C | 7.69 µM (active) |  |
| CC(Oc1cc(-n2cnc3ccc(CN4CCN(C)CC4)cc32)sc1C(N)=O)c1ccccc1C(F)(F)F (stereo not given) | 24.3 µM (active) |  |
| CCN(CC)CCCC(C)Nc1ccnc2cc(Cl)ccc12 (stereo not given) |  | -5.13% [at 19.5 µM] |
| C[C@@]1(C(=O)Nc2ccc(F)nc2)CCCN1c1nc(Nc2cc(C3CC3)[nH]n2)c2cccn2n1 |  | -16% |
| COc1cccc2c1C(=O)c1c(O)c3c(c(O)c1C2=O)C[C@@](O)(C(=O)CO)C[C@@H]3O[C@H]1C[C@H](N)[C@H](O[C@@H]2CCCCO2)[C@H](C)O1 | 7.69 µM (active) |  |
